# Bioassay records: PubChem BioAssay, several laboratories
# An excerpt weighted towards active compounds, which were near 0.5% of everything screened.
# Tat transport: blocks Tat-dependent protein export in E. coli | E. coli MC4100 TorA-mCherry Tat export, fluorescence | inhibition, % at 10 µM | hit rate 0.036% among 340,000;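 active = mean replicate inhibition at least 50% and at least half of replicates individually reaching 50%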;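 note: exported cargo escapes ClpAP degradation while cytoplasmic cargo is degraded and loses fluorescence; 0% = median of neutral control wells and 100% = median of NaSCN control wells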
# E coli growth-1: counter-screen for AddAB inhibitors: E. coli growth inhibition; inhibition, % at 11.9 µM; E. coli V3065 growth, OD600 absorbance, 18 h; AID 449728; hit rate 0.27% among 330,000;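 active = inhibition above the campaign's mean inhibition across all tested compounds plus 3 SD, cut at about 9.9% in these data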;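 note: uninfected addAB+ strain grown without phage in ampicillin broth; 0% = DMSO wells and 100% = ciprofloxacin 0.95 µg/ml wells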
# AddAB inh: less growth of phage-infected E. coli with AddAB; hit rate 0.29% among 330,000; inhibition, % at 11.9 µM; E. coli expressing H. pylori AddAB, absorbance growth; AID 435030; in the data active = inhibition above about 12%;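 note: 0% = vehicle wells of infected cells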
# phage Ecoli inh: E. coli growth loss with phage present. growth absorbance. inhibition, % at 11.9 µM. hit rate 0.26% among 360,000. AID 651602; in the data active = inhibition above about 11%
# E coli growth-2: inhibitors of Escherichia coli growth; OD600, 23 h; stronger effect = lower value; OD600 absorbance (test concentration not listed); hit rate 0.21% among 330,000; AID 1053175;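 active = OD600 absorbance below the run mean of sample wells minus 3.6 SD, in any replicate, cut at about 0.56 in these data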
# RecBCD conf: growth loss of phage-infected V66 E. coli, RecBCD confirmation screen | hit rate 45% among 890 | AID 651982 | inhibition, % at 11.9 µM | E. coli V66 + T4 2- phage, growth OD | shares compounds with phage Ecoli inh;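 active = mean inhibition over triplicates exceeding the hit threshold derived in the original primary screen, cut at about 11% in these data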
# Ecoli viability: inhibits E. coli viability, flagging RecBCD hits as nonselective | shares compounds with phage Ecoli inh | absorbance (OD) growth | inhibition, % at 11.9 µM | hit rate 29% among 890 | AID 651983; in the data active = inhibition above about 20%;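 note: E. coli strain V66 grown with compound alone and no phage infection; 0% = bacteria with DMSO vehicle only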
# AddAB phage OD: growth loss of phage-infected AddAB E. coli, RecBCD counter-screen; shares compounds with phage Ecoli inh; E. coli expressing H. pylori AddAB + T4 phage, OD growth; gene 2 mutant T4, recBCD-deleted host; inhibition, % at 11.9 µM; hit rate 45% among 890;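 active = mean inhibition above the solvent-only control wells' mean plus 3 SD, cut at about 22% in these data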;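 note: higher means less bacterial growth from phage killing when AddAB is blocked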
# The depositor's hits bear a star; nt = no result given; ! = not confirmed by another sample.
SMILES,Tat transport,E coli growth-1,AddAB inh,phage Ecoli inh,E coli growth-2,RecBCD conf,Ecoli viability,AddAB phage OD
COc1cc2c(c(OC)c1OC)-c1c(cc3c(c1OC)OCO3)C(OC(C)=O)C(C)C(C)C2 (stereo unspecified),nt,nt,nt,nt,0.686,nt,nt,nt
CCCC(O)=C1C(=O)CC(c2ccccc2)CC1=NCCc1c(C)[nH]c2ccc(C)cc12 (stereo unspecified),nt,nt,nt,nt,0.702,nt,nt,nt
CC(=NNC(=O)c1ccn[nH]1)c1cn(C)nc1C,nt,nt,nt,nt,0.718,nt,nt,nt
CC(=O)NC(c1ccc(C)cc1)c1cc(Cl)c2cccnc2c1O (stereo unspecified),-7.5,nt,nt,20.9*,nt,11.9*,16.0,17.5
O=C(Nc1cccc(F)c1)Nc1cccc(Cl)c1,0.0,9.7,8.3,14.3*,0.412*,13.3*,12.7,8.1
O=C(C(=O)c1cc(Br)ccc1O)c1cc(Br)ccc1O,-8.8,nt,nt,13.1*,0.172*,12.7*,17.4,15.5
C#CCOCCOCCOCCNc1nc(N2CCN(C(=O)C(CCCCN)n3cc(CC(C)O)nn3)CC2)nc(N2CCN(C(=O)C(C(C)CC)n3cc(CCCCN)nn3)CC2)n1 (stereo unspecified),nt,nt,nt,nt,0.697,nt,nt,nt
COc1ccc(-c2nn(CCC(=O)O)cc2/C=N/NC(N)=S)cc1,6.0,-2.1,-1.0,73.4*,nt,-0.7,-1.0,3.5
CC(=NNC(=S)N1CCC1)c1ccccn1,0.4,nt,nt,40.6*,nt,43.0*,52.4*,41.4*
CN(C)C(=O)/C(=C/c1ccc(-c2cccc([N+](=O)[O-])c2)o1)NC(=O)c1ccccc1,-2.2,0.6,-1.0,19.1*,0.658,-1.7,-0.6,7.0
CCOC(=O)[C@@H]1[C@H]2COc3cc(OC)ccc3[C@@H]2N2C(=O)N(c3ccc(C(F)(F)F)cc3)C(=O)[C@@]12C,1.6,0.7,1.8,3.4,nt,nt,nt,nt
COc1ccc(CCNC(=O)C2CCN(S(=O)(=O)c3ccc(SC)cc3)CC2)cc1,8.6,-2.6,3.8,17.3*,0.711,-1.3,-1.5,-3.6
Oc1ccc(Cl)cc1Sc1cc(Cl)ccc1O,-5.0,nt,nt,12.1*,nt,9.4,13.5,9.4
O=C(Nc1cc([N+](=O)[O-])c2[nH]c(=O)c3ccccc3c2c1)C(F)(F)F,5.8,nt,nt,13.7*,nt,11.9*,15.4,95.7*
CCOc1c(Br)cc(CNc2ccc(N3CCOCC3)cc2)cc1OC,4.1,0.6,-0.5,97.7*,0.685,0.0,0.0,-1.7
O=c1cc(CSc2nnc(Nc3ccccc3)s2)nc2sccn12,-8.5,1.7,1.2,4.3,0.68,nt,nt,nt
CCCCCCOC(=O)C[N+](C)(C)CCOC1CC2CCC1(C)C2(C)C (stereo unspecified),0.0,4.1,0.8,0.8,0.678,nt,nt,nt
Cc1[nH]n(-c2ccccc2)c(=O)c1C=Nc1ccc(S(=O)(=O)Nc2nccs2)cc1,18.4,7.4,7.7,15.3*,0.65,6.8,3.6,26.3*
O=C(COc1ccccc1)NC1C(=O)N2C(C(=O)O)=C(Cl)CSC12 (stereo unspecified),0.5,2.2,3.4,1.2,0.689,nt,nt,nt
CCC(C)C1NC(=O)c2cc([N+](=O)[O-])cc(F)c2NCCCCC(C(N)=O)NC(=O)C(CCCCN)NC1=O (stereo unspecified),nt,nt,nt,nt,0.682,nt,nt,nt
CCC(C)(C(=O)NC1CCCCC1)N(Cc1cccs1)C(=O)c1ccccn1 (stereo unspecified),-4.1,0.1,-1.2,1.4,0.723,nt,nt,nt
O=C(ON=Cc1ccc(N2CCCCC2)c([N+](=O)[O-])c1)c1cccc(C(F)(F)F)c1,nt,nt,nt,nt,0.74,nt,nt,nt
CCN(CCOC(=O)Nc1ccc(Cl)cc1)C(=O)Nc1ccc(Cl)cc1,nt,nt,nt,11.4*,nt,4.5,5.2,1.4
N/C(=N\OC(=O)Nc1ccccc1)c1ncc([N+](=O)[O-])s1,-15.5,9.4,11.7,5.4,nt,nt,nt,nt
COc1ccc(-[n+]2c(C)cc(/C=C3\Sc4ccccc4N3C)cc2C)cc1,67.4*,25.6*,26.6*,22.4*,0.353*,20.2*,17.2,47.5*
Cc1ccc(C(O)(C(=O)NNc2ccc3ccccc3n2)c2ccc(C)cc2)cc1,-1.9,10.7*!,10.2,13.1*!,0.694,4.0,7.7,4.5
Oc1ccc(Br)cc1C=Nn1c(-c2ccccc2)n[nH]c1=S,nt,nt,nt,nt,0.67,nt,nt,nt
CNCCCCOc1ccccc1-c1ccccc1,2.4,-0.8,-1.2,21.1*,0.637,-0.2,1.6,4.1
Cc1ccsc1C=NNC(=O)c1cccs1,nt,nt,nt,nt,0.685,nt,nt,nt
Cc1ccc(NC(=S)NC(CO)C(O)c2ccc([N+](=O)[O-])cc2)cc1 (stereo unspecified),-9.5,-2.2,-0.3,3.0,0.666,nt,nt,nt
